# PglD inh: blocks C. jejuni PglD acetyltransferase activity. AID 602405. inhibition, % at 12.5 µM. hit rate 0.098% among 360,000. purified PglD enzyme, DTNB colorimetric CoA detection; in the data active means inhibition above about 16%, passing the limit was not always enough
# ALR H2O2 inh: inhibitors of human sulfhydryl oxidase ALR. P55789. purified ALR, DTT oxidation, H2O2 HRP-luminol luminescence. inhibition, % (concentration not given with the values). hit rate 3.8% among 290,000;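 active means mean replicate inhibition above about 79%, with every replicate also reaching it, limit read from the data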
# NRP1-CendR mod: alters CendR peptide binding to human NRP-1. AID 602438. FAM-RPARPAR peptide binding to NRP-1, fluorescence polarization. hit rate 0.85% among 360,000. O14786. inhibition, % at 25 µM;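 active means inhibition or corrected inhibition above about 18%, plus a signal ratio from 0.5 to 1.5, limit read from the data, passing the limit was not always enough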
# Target sequence (O14786 whole entry, looked up): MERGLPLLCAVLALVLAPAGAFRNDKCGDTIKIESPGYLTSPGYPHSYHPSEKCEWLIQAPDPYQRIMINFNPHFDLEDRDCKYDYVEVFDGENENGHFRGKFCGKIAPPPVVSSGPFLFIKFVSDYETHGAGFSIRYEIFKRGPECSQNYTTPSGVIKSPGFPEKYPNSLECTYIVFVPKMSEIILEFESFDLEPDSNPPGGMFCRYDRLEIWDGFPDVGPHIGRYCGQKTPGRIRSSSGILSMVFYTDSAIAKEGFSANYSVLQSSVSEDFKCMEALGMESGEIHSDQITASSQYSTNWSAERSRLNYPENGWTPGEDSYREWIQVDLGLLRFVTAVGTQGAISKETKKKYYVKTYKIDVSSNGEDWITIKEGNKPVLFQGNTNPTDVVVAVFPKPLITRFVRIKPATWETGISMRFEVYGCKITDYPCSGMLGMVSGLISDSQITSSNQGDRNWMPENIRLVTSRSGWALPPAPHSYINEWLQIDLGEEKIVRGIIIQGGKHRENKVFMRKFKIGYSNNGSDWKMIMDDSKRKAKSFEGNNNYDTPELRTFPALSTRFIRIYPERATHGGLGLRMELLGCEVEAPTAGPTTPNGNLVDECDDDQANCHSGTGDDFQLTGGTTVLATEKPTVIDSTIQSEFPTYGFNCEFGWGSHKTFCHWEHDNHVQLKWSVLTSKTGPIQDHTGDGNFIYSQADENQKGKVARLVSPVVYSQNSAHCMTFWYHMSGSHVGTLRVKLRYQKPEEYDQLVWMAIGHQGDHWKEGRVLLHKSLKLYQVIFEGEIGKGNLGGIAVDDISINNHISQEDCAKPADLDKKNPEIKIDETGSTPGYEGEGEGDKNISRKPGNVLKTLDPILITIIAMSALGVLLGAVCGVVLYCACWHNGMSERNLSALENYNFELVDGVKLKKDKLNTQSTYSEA
# ERp5 block: blocks human ERp5 reductase activity on insulin; AID 651711; ERp5 insulin aggregation, absorbance 650 nm, 90 min; Q15084; inhibition, % at 9.99 µM; hit rate 0.05% among 350,000;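 active means mean replicate inhibition above about 25%, with every replicate also reaching it, limit read from the data, passing the limit was not always enough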
# PDI inh: PDI (human) enzyme inhibition | P07237 | inhibition, % at 10 µM | hit rate 0.052% among 350,000 | PDI insulin aggregation turbidity, A650, 90 min;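 active means mean inhibition across replicates of 30% or more, whatever share of single replicates reach that level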
# ARNT-TACC3 inh: disrupts binding between human ARNT and TACC3; Q9Y6A5; AlphaScreen His-ARNT PAS-B/GST-TACC3 binding, luminescence; TACC3 fragment carries E629A point mutation; inhibition, % at 9.99 µM; hit rate 0.66% among 390,000;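 active means mean inhibition of replicates at least 50% and at least half of replicates each reaching 50%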;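 further: 0% = complete ARNT plus TACC3 wells and 100% = ARNT alone without TACC3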
# Starred values were filed as active, the others as inactive; . = not tested or not shown. The full list was thinned out, with hits kept by preference.
SMILES,PglD inh,ALR H2O2 inh,NRP1-CendR mod,ERp5 block,PDI inh,ARNT-TACC3 inh
Cc1n[nH]c(C)c1Sc1ccccc1N,.,96*,-5,-1,0,1
CCOc1cc(CNc2ccc(N3CCN(C(C)=O)CC3)cc2)cc(Br)c1OC,.,.,-3,.,-18,15
CN(C)CC(=O)N1CC2(C1)[C@H](c1ccccc1)[C@@H](CO)N2C(=O)C1CCC1,.,.,.,0,.,.
CCCC(=O)Nc1ccc2c(c1)C(=O)N(C)[C@@H]1CC[C@@H](CC(=O)NCCc3ccncc3)O[C@H]1CO2,0,.,.,0,.,-2
O=C(C[C@H]1C=C[C@H](NC(=O)C2CCC2)[C@@H](CO)O1)NCc1ccccc1Cl,1,.,.,-9,.,.
Cc1cc(C)nc(N/N=C/c2sccc2C)n1,.,.,-14,0,-1,-2
O=C(Nc1nnc2n1CCS2)c1ccc(Br)o1,-2,-2,4,0,8,46*
Cc1cc(NC(=O)COC(=O)C2CCN(S(=O)(=O)c3ccccc3)CC2)c([N+](=O)[O-])cc1C,-1,-3,23*,-1,-9,-1
CCOc1ccc(NC2CCN(C(C)=O)CC2)cc1,-1,91*,-2,-8,.,6
CC(=O)c1ccc(NC2=C(N3CCOCC3)C(=O)c3ccccc3C2=O)cc1,10,33,9,.,-1,24
O=C(C[C@@H]1C[C@H]2c3cc(NC(=O)Nc4ccccc4)ccc3O[C@H]2[C@H](CO)O1)NC1CCCC1,2,.,.,-5,.,5
COc1ccc(CC(=O)NNS(=O)(=O)c2cccc([N+](=O)[O-])c2)cc1OC,3,.,7,0,-68,.
Cc1ccc(S(=O)(=O)N[C@@H]2CC[C@H](CC(=O)NCc3ccc(Cl)c(Cl)c3)O[C@H]2CO)cc1,0,.,.,3,.,-5
CC1(C)OC(=O)C(=CNCCc2ccc(O)cc2)C(=O)O1,-4,88*,-2,10,11,-6
COCCCNC(=S)N/N=C/c1ccc(O)cc1,-2,99*,10,0,4,.
NC(=O)C1CCN(c2nc(-c3ccccc3F)cs2)CC1,-2,44,25*,3,-3,5
Cc1ccc(OCC(=O)N/N=C/c2cccc3cccnc23)cc1,-3,-1,1,-2,-5,64*
CC(Sc1nc(N)cc(=O)[nH]1)C(=O)Nc1sc2c(c1C#N)CCCC2 (stereo unspecified),.,92*,-4,-3,-3,-6
CCOc1ccccc1Nc1nc2ccccc2[nH]1,-4,96*,0,.,0,28
CSCc1cc(N(C)c2ccccc2)nc(-c2ccccn2)n1,-2,0,-1,-6,3,61*
C[C@@H]1CN([C@@H](C)CO)C(=O)c2cc(N(C)C)ccc2O[C@H]1CN(C)Cc1ccncc1,-1,.,.,7,.,-7
COc1cc2c(cc1OC)CN(C(=O)[C@H]1[C@@H]3C(=O)O[C@@H](c4ccccc4)[C@@H](c4ccccc4)N3[C@@H](c3ccccc3OCCO)[C@]13C(=O)Nc1ccc(C#CC4(O)CCCCCC4)cc13)CC2,1,.,.,0,.,-2
CCCC(=O)Nc1ccc2c(c1)C(=O)N(C)C[C@@H](OC)[C@H](C)CN(Cc1ccc(-c3ccccn3)cc1)[C@H](C)CO2,0,.,.,1,.,9
Oc1c(C(Nc2ccccn2)c2ccccn2)ccc2cccnc12 (stereo unspecified),0,25,-11,12,3,.
N#C/C(N=Nc1ccccc1O)=N\Nc1ccccc1O,-1,99*,8,7,5,37
Cc1ccc(S(=O)(=O)N(C)C[C@@H]2Oc3ccc(NC(=O)Cn4cnnn4)cc3CC(=O)N([C@@H](C)CO)C[C@@H]2C)cc1,-3,.,.,-21,.,1
Cc1ccc(S(=O)(=O)Oc2ccccc2[N+](=O)[O-])cc1,1,.,20*,1,1,9
CCCNC(=O)[C@H]1[C@H](CO)[C@H]2Cn3c(ccc(-c4ccc(F)cc4)c3=O)[C@@H]1N2CCC,4,.,.,4,.,-11

# From PubChem BioAssay
